Source: PubChem BioAssay
The list is not random: actives were taken first. Their share in the collection is about 3.2%.
Rv3671c inh: Rv3671c (M. tuberculosis) protease inhibition | AID 2606 | inhibition, % at 5.96 µM | actives 0.048% (n = 320,000) | P9WHR9; in the data active = inhibition above about 38%;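 note: extracellular domain of Rv3671c used as enzyme; 0% = enzyme with DMSO and 100% = no enzyme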
GDH-TPI inh: inhibits GDH-TPI coupling enzymes, artifact for Mtb FBA screen; inhibition, % at 4.8 µM; actives 1.2% (n = 360,000); GDH-TPI coupled enzyme counterscreen, NADH absorbance; AID 588335; in the data active = inhibition above about 30%;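 note: 0% = DMSO wells and 100% = wells lacking the enzyme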
FBA Mtb inh: Mtb fructose-bisphosphate aldolase inhibition | P9WQA3 | purified M. tuberculosis FBA, fluorescence read-out | inhibition, % at 1 µM | actives 2.3% (n = 360,000) | AID 588726; in the data active = inhibition above about 27%;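 note: 0% = vehicle and 100% = reference inhibitor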
Mtb bLac sens: beta-lactam sensitization of Mtb H37Rv. M. tuberculosis H37Rv growth with meropenem, percent inhibition. inhibition, % at 25 µM. actives 0.27% (n = 330,000); call rule not given here;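 note: growth measured after seven days incubation then overnight dye step; 0% = bacteria only wells and 100% = bacteria with antibiotic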
PriA SSB inh: inhibitors of Klebsiella pneumoniae PriA binding to SSB C-terminal tail; AID 1272365; AlphaScreen SSBct-PriA binding, biotinylated peptide; inhibition, % at 33 µM; actives 0.6% (n = 430,000); in the data active = inhibition mostly above about 37%, no sharp cut-off; inactive = mostly below about 20%;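 note: plate controls were negative control peptide for no effect and reference peptide for full effect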
Mtb UGM inh: inhibitors of M. tuberculosis UDP-galactopyranose mutase | P9WIQ1 | actives 0.06% (n = 320,000) | purified UGM, fluorescence polarization probe displacement | AID 504406 | inhibition, % at 10 µM; in the data active = inhibition above about 10%, passing the limit was not always enough; inconclusive = no clear call, values can overlap the other calls
Target sequence (P9WIQ1 whole entry, looked up): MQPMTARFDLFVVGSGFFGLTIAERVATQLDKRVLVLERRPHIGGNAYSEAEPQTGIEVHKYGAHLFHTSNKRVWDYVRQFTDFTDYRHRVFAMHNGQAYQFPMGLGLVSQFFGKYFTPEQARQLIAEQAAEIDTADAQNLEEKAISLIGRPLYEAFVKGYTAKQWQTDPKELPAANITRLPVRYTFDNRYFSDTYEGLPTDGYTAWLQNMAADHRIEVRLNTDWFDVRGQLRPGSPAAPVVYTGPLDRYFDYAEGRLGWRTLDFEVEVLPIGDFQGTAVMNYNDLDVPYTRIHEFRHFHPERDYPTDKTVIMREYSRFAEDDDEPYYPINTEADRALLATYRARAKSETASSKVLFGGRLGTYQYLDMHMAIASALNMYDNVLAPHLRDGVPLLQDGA
The depositor's hits bear a star; ? = inconclusive; . = no result given; + = active, no number.

SMILES	Rv3671c inh	GDH-TPI inh	FBA Mtb inh	Mtb bLac sens	PriA SSB inh	Mtb UGM inh
CCOC(=O)N1CCN(C(=O)c2ccc3c(c2)N(Cc2ccccc2)CCS3)CC1	7	5	11	1	-5	-1
CNc1nc(-c2ccccn2)nnc1-c1ccccc1	3	5	1	93	91*	-1
CNC(=O)Oc1ccc(-c2cn3cc(Cl)ccc3n2)cc1	-2	25	16	4	-7	0
Cc1ccc(S(=O)(=O)c2c(N)n(/N=C/c3ccco3)c3nc4ccccc4nc23)cc1	-17	23	16	7	.	-2
Cc1cc(=O)n2c3ccccc3n(CC(O)CN3CCCCC3)c2c1C#N (centres undefined)	-5	50*	20	0	-4	1
CCC(C)c1ccc2oc(-c3ccc(NC(=O)c4ncn[nH]4)cc3)nc2c1 (centres undefined)	-8	31*	4	99	8	-2
N#Cc1nc(COc2ccc(F)cc2)oc1N1CCCCC1	3	-4	0	8	17	-1
COc1cc(/C=N/NC(=S)Nc2cccc(C(=O)O)c2)cc(OC)c1OC	3	41*	-1	3	.	3
COc1cc(/C=N/NC(=O)C(=O)NCc2ccco2)cc(Cl)c1O	0	36*	-2	28	.	0
COC(=O)c1ccc(NC(=O)CCc2csc(NC(=O)c3cccs3)n2)cc1	.	.	.	.	-11	.
CS(=O)(=O)NC1CCN(c2nc(-c3cccnc3)cs2)CC1	.	.	.	.	-3	.
CCN(CC)Cc1c(O)c(Cl)cc2c(C)cc(=O)oc12	.	10	+	.	-13	.
NNc1ncnc2c1cnn2-c1ccc(F)cc1	.	.	.	.	73*	.
CCNc1cc(C)nc(NCCNC(=O)c2ccccc2F)n1	.	.	.	.	-9	.
CCOC(=O)Cc1csc(NC(=O)c2cnc3sc(C)cn3c2=O)n1	-2	54*	-2	9	-9	1
O=C(NC1=C(Nc2ccc(Cl)cc2)C(=O)c2ccccc2C1=O)c1ccccc1	-21	2	-1	3	11	-2
O=C(Cc1cc(=O)[nH]c(SCc2ccccc2F)n1)NCc1ccco1	.	.	.	.	-5	.
O=C1NC(=S)N/C1=C/c1cccc([N+](=O)[O-])c1	-4	22	0	-1	-10	-1
CCN(CCNC(=O)C1CCN(Cc2nc(-c3ccc(Cl)cc3)oc2C)CC1)c1ccccc1	2	-4	0	100	46*	-2
O=C(CCN1CCc2ccccc21)c1ccc2c(c1)OCCO2	2	6	-2	7	48*	-1
COc1cc(OC)cc(-c2c(-c3cccs3)c3cc(-c4ccc(OC)c(F)c4)ccc3n2C)c1	-13	7	3	-6	21	4
CC(C)=CCN1CCN(Cc2cccc3nccnc23)CC1CCO (centres undefined)	7	31*	-2	-3	-3	-1
Clc1ccsc1-c1ccnc(-n2cccc2)n1	-8	3	7	4	-20	0
Cc1cc(-c2ccc(/C=N/n3cnnc3)o2)ccc1Cl	-3	33*	-2	95	.	3
Cc1ccc(-n2c(C)cc(C=C3C(=O)N(C)C(=O)N(C)C3=O)c2C)cc1	.	12	112*	.	-12	.
SMILES	Rv3671c inh	GDH-TPI inh	FBA Mtb inh	Mtb bLac sens	PriA SSB inh	Mtb UGM inh
O=C(COc1ccc2c3c(c(=O)oc2c1)CCC3)NCc1ccncc1	5	9	20	1	-6	-4
CN(C)c1ccc(C=C2C=CC=C2)cc1	.	12	-6	.	41*	.
COC(=O)c1ccc(C)c(NC(=O)CCNC(=O)c2ccc([N+](=O)[O-])cc2)c1	6	3	0	-3	4	.
Cc1cc(NC(=O)CCC(=O)N(C2CC2)C(C(=O)NC(C)(C)C)c2ccccc2Cl)no1 (centres undefined)	-7	5	-1	-2	10	-3
O=C(/C=C/c1ccccc1)C1C(=O)c2ccccc2C1=O	-31	11	-3	95	-10	4
COc1cc2cc(C(=O)N/N=C/c3ccccc3Cl)[nH]c2cc1OC	1	47*	3	0	.	-1
Clc1ccccc1/C=C/C=N/Nc1nc(N2CCOCC2)nc(N2CCOCC2)n1	-7	40*	-4	19	.	-2
CCN(CC)Cc1ccc(O)c2ncccc12	.	.	.	.	139*	.
Cc1ccc(Nc2nc(-c3ccccn3)cs2)cc1	.	.	.	.	109*	.
O=C(Cn1c(=O)oc2ccccc21)NCCn1ccnc1-c1ncccn1	.	.	.	.	99*	.
COc1ccc2nc(N3CCC(C)CC3)c(C#N)cc2c1	-50	2	9	11	-12	2
Cc1cccc2sc(NC(=O)COc3ccccc3)nc12	.	.	.	.	3	.
CN1CCN(c2ccc(NC(=S)NC(=O)/C=C/c3ccco3)cc2)CC1	-5	31*	-2	1	5	-1
CN(C)c1ccnc(CNC(=O)c2cccs2)n1	.	.	.	.	-2	.
O=C1CCCN1c1cccc(NS(=O)(=O)c2cccc3ccccc23)c1	.	.	.	.	0	.
O=C(NCc1ccco1)c1cc(-c2ccccc2)nc2ccccc12	-6	8	0	17	2	1
O=C(Nc1ccc2c(c1)CCC2)c1ccc(F)cc1	-5	6	117*	14	-29	0
O=C(NCCn1cnc2ccsc2c1=O)c1c[nH]c(=O)c(Cl)c1	.	.	.	.	-6	.
COc1ccc(Nc2ccc([N+](=O)[O-])cc2[N+](=O)[O-])cc1	3	7	0	-6	43*	1
CCOc1ccc(C2C=C(c3ccc(C)cc3)Nc3ncnn32)cc1 (centres undefined)	1	.	.	96	.	-4
CN(C)C(=O)/C(=C/c1ccc(-c2cccc([N+](=O)[O-])c2)o1)NC(=O)c1ccccc1	-3	53*	-3	-1	1	0
C/C(=N\Nc1ccc(Cl)c(C(=O)O)c1)c1ccccn1	1	37*	1	2	.	1
CC(/C=C/c1ccc2c(c1)OCO2)=N/NC(=O)c1cccnc1	3	42*	-1	90	.	-2
COc1cc(C2C3=C(CC(c4ccco4)CC3=O)Nc3ccccc3N2C(C)=O)cc(OC)c1OC (centres undefined)	12	26	-3	-10	-7	-5
COc1ccc(/C=C/C(=O)Nc2ccccc2C(=O)N2CCCC2)cc1	-6	36*	-1	-8	-9	-3
Nn1c(SCC(=O)Nc2nc(-c3ccccc3)cs2)nnc1-c1ccncc1	.	.	.	.	-3	.
Cc1cc(N/N=C/c2ccc(O)c(C)c2O)nc(-c2ccccc2O)n1	8	32*	6	11	.	2
CN(C)Cc1c(C(=O)N/N=C/C=C/c2ccccc2)nnn1-c1nonc1N	-9	34*	-2	-6	.	2
